The structures appear in SMILES notation. “And” between values parts separate entries of the source, which are not always exact repeats. Equal entries are not always repeated. Results filed as inconclusive are left out. Unmarked numbers belong to inactive results. The source made the active and inactive calls. The call rests on the fitted dose curve; in most records, active means well fitted inhibition curve with a large enough effect; inconclusive means small, poorly fitted or top-dose-only effect; inactive means flat fitted curve, though single readings scatter.

The record followed here is PubChem BioAssay AID651605 (National Center for Advancing Translational Sciences (NCATS), 2012).

The target in the assay is Ubiquitin carboxyl-terminal hydrolase 1 (Homo sapiens) (UniProt O94782). As to the kind of experiment: Inhibitors of USP1/UAF1: SAR in Primary Assay. The conditions noted are these: Recombinant USP1/UAF1, Ub-Rhodamine cleavage fluorescence; series mostly up to 57.1 µM; activity change, negative = inhibition: at the top concentration. An excerpt: Deubiquitinating enzymes (DUBs) are a class of enzymes that can cleave isopeptide bond formed between the C-terminal carboxylate of ubiquitin and a lysine side-chain amino group on the target protein. Among them, ubiquitin specific proteases (USPs) constitute the largest DUB family. Human USPs are emerging as promising targets for pharmacological intervention because of their connection to a number of human diseases, including prostate, colon and breast cancer (1, 2), pediatric acute lymphoblastic leukemia (3), and familial cylindromatosis (4). The advantage of inhibiting USPs lies in the potential specificity of therapeutic intervention that can lead to better efficacy and reduce nonspecific side effects. In a collaboration between the University of Delaware and the NIH Chemical Genomics Center, a high-throughput screen assay was developed to screen for USP1/UAF1 inhibitors (5). This assay was used to test the analogs that were synthesized based on SAR around the original hit. NIH Chemical Genomics Center [NCGC] NIH Molecular Libraries Probe Centers Network [MLPCN] MLPCN Grant: DA030552-01 Assay Submitter (PI): Zhihao Zhuang, University of Delaware 1. Priolo, C., et al. (2006) The isopeptidase USP2a protects human prostate cancer from apoptosis. Cancer Res 66, 8625-8632 2. Popov, N., et al. (2007) The ubiquitin-specific protease USP28 is required for MYC stability. Nat Cell Biol 9, 765-774 3. De Pitta, C., et al. (2005) A leukemia-enriched cDNA microarray platform identifies new transcripts with relevance to the biology of pediatric acute lymphoblastic leukemia. Haematologica 90, 890-898 4. Kovalenko, A., et al. (2003) The tumour suppressor CYLD negatively regulates NF-kappaB signalling by deubiquitination. Nature 424, 801-805 5. Chen, J., et al. (2011) Selective and cell-active inhibitors of the USP1/ UAF1 deubiquitinase complex reverse cisplatin resistance in non-small cell lung cancer cells. Chem Bio 18(11):1390-400.
Chain of Ubiquitin carboxyl-terminal hydrolase 1 (Homo sapiens) (O94782 whole entry, looked up): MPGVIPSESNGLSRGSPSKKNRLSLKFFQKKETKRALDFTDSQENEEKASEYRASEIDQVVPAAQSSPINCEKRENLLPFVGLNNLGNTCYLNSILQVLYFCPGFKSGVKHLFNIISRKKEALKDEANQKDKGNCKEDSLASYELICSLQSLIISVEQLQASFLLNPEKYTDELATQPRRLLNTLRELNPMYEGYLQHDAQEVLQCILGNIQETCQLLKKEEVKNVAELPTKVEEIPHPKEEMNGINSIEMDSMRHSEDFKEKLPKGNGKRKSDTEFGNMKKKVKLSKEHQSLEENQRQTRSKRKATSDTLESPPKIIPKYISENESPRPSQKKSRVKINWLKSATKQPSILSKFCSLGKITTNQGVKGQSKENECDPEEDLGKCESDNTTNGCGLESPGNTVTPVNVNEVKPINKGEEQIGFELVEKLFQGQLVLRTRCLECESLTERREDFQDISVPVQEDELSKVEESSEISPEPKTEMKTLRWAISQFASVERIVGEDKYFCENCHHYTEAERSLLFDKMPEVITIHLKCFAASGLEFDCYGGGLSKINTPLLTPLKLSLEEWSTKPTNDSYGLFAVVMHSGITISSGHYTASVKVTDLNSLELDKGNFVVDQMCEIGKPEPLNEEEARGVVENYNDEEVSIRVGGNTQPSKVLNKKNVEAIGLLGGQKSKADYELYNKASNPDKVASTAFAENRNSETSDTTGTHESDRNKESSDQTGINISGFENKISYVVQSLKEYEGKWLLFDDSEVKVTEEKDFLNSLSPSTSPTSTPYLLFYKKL
3 microliters of reagents (buffer in columns 3 and 4 as negative control and 1nM USP1/UAF1 complex in columns 1, 2, and 5-48) are dispensed into Greiner black solid bottom 1536-well assay plates. Compounds are then transferred via Kalypsys pin tool equipped with 1536-pin array (10nl slotted pins, V&P Scientific, San Diego, CA). Following an incubation step of 15 min at room temperature, 1ul of Ub-Rho substrate (150nM final concentration) is added to initiate the reaction. The plates are immediately centrifuged at 1000 rpm for 15 seconds, and subsequently transferred to a ViewLux high-throughput CCD imager (PerkinElmer) wherein kinetic measurements of fluorescence are acquired using 480 nm excitation/540 nm emission filter set (6 reads every 60 seconds, see Table 1). All reagents are diluted in an assay buffer consisting of 50mM HEPES (pH 7.8), 0.5mM EDTA, 0.1 mg/ml BSA, 1mM TCEP, and 0.01% Tween-20.
Consider `Cc1cnc(-c2ccccc2C2COC2)nc1NCc1ccc(-n2ccnn2)cc1`, for which the “activity change, negative = inhibition” value was -9.72%.
In the case of `Fc1cnc(-c2ccccc2C(F)F)nc1NCC1CCN(c2cnccn2)C1` (stereo unspecified), the Potency was 21500 nM (active).
The same measure, in the same setting: as for `CC(C)c1ccccc1-c1ncc(F)c(NCc2ccc(-n3ccnn3)cc2)n1`, the figure is 17.1 nM (active); as for `CC(C)c1ccccc1-c1ncc(F)c(NCc2ccc(-c3cccnc3)cc2)n1`, 60.7 nM (active).
Same read-out and setting: to `Cc1cnc(-c2ccccc2C(C)C)nc1NCc1ccc(C#N)cc1` belongs 482 nM (active); to `Cc1cnc(-c2ccccc2C(F)F)nc1NCc1ccc(-n2ccnn2)cc1`, 482 nM (active); to `Fc1cnc(-c2ccccc2C(F)F)nc1NCc1ccc(-c2cccnc2)cc1`, 1210 nM (active).
Same read-out and setting: as for `Cc1ccc(-c2ccc(CNc3nc(-c4ccccc4C(C)C)nc4ccsc34)cc2)cn1`, the figure is 96.1 nM (active); as for `Cc1ccc(N2CCC(CNc3nc(-c4ccccc4C(C)C)ncc3F)CC2)cn1`, 96.1 nM (active); as for `FC(F)(F)c1ccccc1-c1nc(NCc2ccc(N3CCOCC3)cc2)c2ccccc2n1`, 7640 nM (active).
Turning to `Cc1ccc(-c2ccc(CNc3nc(-c4ccccc4C(C)C)ncc3F)cc2)cn1`, the Potency is 76.4 nM (active).
Regarding `CC(C)c1ccccc1-c1ncc(F)c(NC2(c3ccc(-c4cccnc4)cc3)CC2)n1`, the Potency was 38.3 nM (active) and 34.1 nM (active).
The same measure, in the same setting: as for `Cc1cnc(-c2ccccc2OC(C)C)nc1NCc1ccc(-n2ccnn2)cc1`, the figure is 429 nM (active); as for `Fc1cnc(-c2ccccc2C(F)F)nc1NCc1ccc(-c2ccn[nH]2)cc1`, 1520 nM (active).
Same read-out and setting: to `Fc1cnc(-c2ccccc2C(F)F)nc1NCc1ccc(-n2ccnn2)cc1` belongs 1210 nM (active).
Same read-out and setting: to `COc1cnc(-c2ccccc2C(C)C)nc1NCc1ccc(-c2cccnc2)cc1` belongs 42.9 nM (active); to `FC(F)(F)c1ccccc1-c1nc(NCc2ccc(-c3cccnc3)cc2)c2sccc2n1`, 857 nM (active).
Turning to `Cc1cnc(-c2ccccc2C(C)C)nc1NCC1CN(c2cccnc2)C1`, the Potency is 6810 nM (active).
On the same count and under the same terms, to `CC(C)c1ccccc1-c1nc(NCC2CCN(c3cccnc3)CC2)c2ccccc2n1` belongs 85.7 nM (active).
On the same count and under the same terms, to `CC(C)c1ccccc1-c1ncc(F)c(NC(C)(C)c2ccc(-c3cccnc3)cc2)n1` belongs 192 nM (active).
Consider `Cc1cnc(-c2ccccc2C(F)F)nc1NCc1ccc(-c2cccnc2)cc1`, for which the Potency is 341 nM (active).
Still for that read-out and setting: as for `Cc1ccc(-c2ccc(CNc3nc(-c4ccccc4C(C)C)ncc3C)cc2)cn1`, the figure is 42.9 nM (active).
On the same count and under the same terms, to `Cc1cnc(-c2ccccc2C(C)C)nc1NCC1CCN(c2cccnc2)CC1` belongs 48.2 nM (active); to `Cc1ccc(-c2ccc(C(C)Nc3nc(-c4ccccc4C(C)C)ncc3C)cc2)cn1` (stereo unspecified), 341 nM (active).
Still for that read-out and setting: to `FC(F)(F)c1cc(-c2ccc(CNc3nc(-c4ccncc4)nc4ccccc34)cc2)ccn1` belongs 19200 nM (active); to `Cc1cnc(-c2ccccc2C(C)C)nc1NCc1ccc(-c2cn[nH]n2)cc1`, 242 nM (active).
Turning to `CSc1ccccc1-c1ncc(C)c(NCc2ccc(-c3cccnc3)cc2)n1`, the Potency was 541 nM (active).
The same measure, in the same setting: to `FC(F)(F)c1ccccc1-c1nc(NCc2ccc(-c3cccnc3)cc2)c2ccccc2n1` belongs 607 nM (active); to `CC(C)c1ccccc1-c1nc(NCc2ccc(-c3cccnc3)cc2)c2cccn2n1`, 215 nM (active); to `N#Cc1c(-c2ccccc2C(F)(F)F)nc2ccccc2c1NCc1ccc(-c2cccnc2)cc1`, 9610 nM (active).
In the case of `Cc1cnc(-c2ccccc2C(C)C)nc1NCc1cccnc1`, the Potency is 2150 nM (active).
